Sampled rows, rich in hits. Any-hit rate of the full collection: about 0.24%.
Bcl-2 Bim block – inhibitors of Bim-Bcl-2 interaction, human; 0.06% of 190,000 active; inhibition, % at 10 µM; AID 950; P10415; Bead-based flow cytometry, Bim peptide-Bcl-2 binding; in the data active means inhibition above about 40%;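 further: 0% = no compound wells with probe peptide and 100% = reference peptide inhibitor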
Target sequence (P10415 whole entry, looked up): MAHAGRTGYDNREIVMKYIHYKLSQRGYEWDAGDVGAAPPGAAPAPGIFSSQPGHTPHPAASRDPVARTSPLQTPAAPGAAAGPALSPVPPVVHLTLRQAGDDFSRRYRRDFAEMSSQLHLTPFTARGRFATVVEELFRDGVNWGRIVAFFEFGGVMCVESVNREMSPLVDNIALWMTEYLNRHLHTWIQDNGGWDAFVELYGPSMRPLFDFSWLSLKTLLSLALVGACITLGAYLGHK
Bcl-W Bim block – inhibitors of Bim-Bcl-W interaction, human. bead-based flow cytometry, Bim peptide-Bcl-W binding. inhibition, % at 10 µM. 0.02% of 190,000 active. AID 952;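 further: 0% = bound tracer without compound and 100% = peptide blocker; higher means less fluorescent Bim peptide bound to Bcl-W beads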
PKD1 kinase inh – blocks activity of human protein kinase D1; Q15139; PKD1 kinase fluorescence polarization assay; inhibition, % (no concentration beside the values); 0.056% of 200,000 active; AID 797; in the data active means inhibition above about 50%
Bcl-B Bim block – disrupts Bim peptide binding to human Bcl-B; bead-based flow cytometry; inhibition, % at 10 µM; 0.073% of 190,000 active; AID 951;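 further: 0% = tracer peptide without compound and 100% = reference inhibitor peptide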
Target sequence (Q9HD36 whole entry, looked up): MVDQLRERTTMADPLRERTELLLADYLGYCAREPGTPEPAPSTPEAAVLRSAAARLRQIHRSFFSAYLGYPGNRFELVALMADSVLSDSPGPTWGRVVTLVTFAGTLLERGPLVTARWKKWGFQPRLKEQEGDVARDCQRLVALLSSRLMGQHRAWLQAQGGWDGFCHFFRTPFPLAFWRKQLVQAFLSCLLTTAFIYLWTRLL
Bcl-XL Bim block – disrupts Bim peptide binding to human Bcl-XL | bead flow cytometry, fluorescence | 0.04% of 190,000 active | AID 1007 | inhibition, % at 10 µM | Q07817
Bfl-1 Bim block – disrupts Bim binding to human Bfl-1; Q16548; Bead-based flow cytometry, Bim-Bfl-1 binding inhibition; inhibition, % at 10 µM; 0.12% of 190,000 active;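 further: 0% = wells without compound plus tracer and 100% = blocker peptide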
Target sequence (Q16548 whole entry, looked up): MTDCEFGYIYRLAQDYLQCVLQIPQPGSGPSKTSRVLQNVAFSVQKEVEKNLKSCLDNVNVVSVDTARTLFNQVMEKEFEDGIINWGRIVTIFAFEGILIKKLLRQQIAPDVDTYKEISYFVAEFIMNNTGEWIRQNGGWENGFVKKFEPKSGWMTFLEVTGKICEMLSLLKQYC
Starred values were filed as active, the others as inactive; . = no result given. Unless noted, no stated cut-off is given here; in the data, active means inhibition above about 40%.

SMILES	Bcl-2 Bim block	Bcl-W Bim block	PKD1 kinase inh	Bcl-B Bim block	Bcl-XL Bim block	Bfl-1 Bim block
CCOc1ccc2c(c1)C(C)=CC(C)(C)N2C(=O)Nc1ccccc1F	-1.0	0.0	5.3	-9.0	-2.0	6.0
O=C(O)c1ccc(N2CCS(=O)(=O)CC2)cc1	-9.0	-5.0	-4.1	-5.0	-4.0	-7.0
COc1ccc(CN2CCN(C(C)C)C(CCO)C2)cc1Cn1cncn1 (stereo unspecified)	-4.0	1.0	-0.6	-4.0	0.0	-6.0
COC(=O)Cc1ccc(NC(=S)N2CCN(c3ccc(OC)cc3)CC2)cc1	7.0	8.0	-11.8	7.0	5.0	13.0
N#CC(C#N)=C1C=CC=CN1/C(=C\c1ccccc1Cl)C(=O)c1ccccc1	30.0	34.0	-2.8	1.0	16.0	59.0*
Nc1ccc(N2CCCCCC2)cc1	19.0	30.0	-12.9	10.0	6.0	43.0*
Cc1ccc(O)c(NC2=C(Cl)C(=O)N(Cc3ccccc3)C2=O)c1	37.0	51.0*	-1.7	22.0	35.0	58.0*
CCOC(=O)CSC1=NC(=O)/C(=C\c2ccc(Cl)cc2)S1	-1.0	1.0	-14.9	0.0	-2.0	46.0*
COc1ccccc1N(CC(O)COc1ccccc1C)S(=O)(=O)c1ccccc1 (stereo unspecified)	-3.0	-1.0	-3.2	0.0	-5.0	-2.0
Cc1ccc(/C=N/NC(=O)CSc2nnc(-c3ccc(Cl)cc3)n2-c2ccccc2)o1	0.0	-2.0	-12.2	48.0*	-4.0	0.0
Brc1ccc2ncnc(Nc3ccc(N4CCOCC4)cc3)c2c1	5.0	7.0	-18.6	48.0*	3.0	5.0
CC[n+]1c(/C=C/C=C/N(C(C)=O)c2ccccc2)sc2ccccc21	.	43.0*	-26.5	2.0	.	9.0
O=c1[nH]c(=O)c2nnc(N/N=C\c3ccc(O)cc3)nc2[nH]1	13.0	28.0	2.9	25.0	44.0*	6.0
O=C(COc1ccc(F)cc1Br)NCc1ccccn1	4.0	0.0	-3.4	-1.0	-1.0	-1.0
CN(Cc1cccs1)C(=O)CCc1c[nH]c2ccccc12	48.0*	1.0	6.8	50.0*	-1.0	20.0
CN(C)/C=C1\NC(=S)N(c2ccccc2)C1=O	-1.0	0.0	-3.5	-13.0	-3.0	-1.0
COc1cc(/C=C2\CC/C(=C\c3cc(OC)c(OC)c(OC)c3)C2=O)cc(OC)c1OC	1.0	6.0	10.9	-9.0	-1.0	4.0
O=C(O)CCCNc1cc(N2CCC3(CC2)OCCO3)c2noc3c2c1C(=O)c1ccccc1-3	23.0	37.0	5.9	5.0	26.0	42.0*
COc1ccc(Cl)cc1-n1c(C)cc(C=O)c1C	86.0*	20.0	-2.8	84.0*	29.0	62.0*
Cc1c(C(=O)Oc2ccc(-c3cnc4ccccc4n3)cc2)cccc1[N+](=O)[O-]	10.0	12.0	-2.6	-11.0	0.0	40.0*
O=C(c1cc(=O)c2ccccc2o1)N1CCN(c2cccc(Cl)c2)CC1	-3.0	3.0	3.4	0.0	0.0	-8.0
O=C(C[n+]1ccc(-c2nnc3n2CCC3)cc1)c1ccc(Cl)c(Cl)c1	11.0	25.0	-3.4	43.0*	14.0	2.0
COc1ccc(OC)c(NC(=O)CCCN2C(=S)NC(C)(C)CC2C)c1 (stereo unspecified)	43.0*	42.0*	-4.4	54.0*	49.0*	50.0*
COC(=O)c1ccc(/C=N\NC(=O)CC(=O)NCCc2ccccc2)cc1	0.0	-2.0	-10.9	-4.0	-3.0	-6.0
O=C(COc1ncnc2ccc(Br)cc12)Nc1ccc(N2CCOCC2)cc1	-9.0	-2.0	-4.8	-4.0	-6.0	-14.0
SMILES	Bcl-2 Bim block	Bcl-W Bim block	PKD1 kinase inh	Bcl-B Bim block	Bcl-XL Bim block	Bfl-1 Bim block
Cc1cc(C)c2c(c1)[C@@H]1C=CC[C@@H]1[C@H](c1ccc(S(=O)(=O)N3CCOCC3)cc1)N2	21.0	25.0	-10.9	6.0	10.0	53.0*
CN(C)S(=O)(=O)c1ccc(NC(=O)C2CC3C=CC2C3)cc1 (stereo unspecified)	4.0	1.0	-3.9	2.0	2.0	4.0
NNC(=S)NCCc1ccccc1	2.0	-4.0	0.9	-1.0	1.0	5.0
CC(C)C(=O)OC1CCS(=O)(=O)c2sccc21 (stereo unspecified)	1.0	0.0	8.7	2.0	-2.0	-2.0
Cc1ccc(S(=O)(=O)NN2C(=O)c3ccccc3NC2C)cc1 (stereo unspecified)	0.0	-3.0	0.1	-3.0	-5.0	0.0
O=C(Nc1cccc(Cl)c1)Nc1ccc(Cl)cn1	77.0*	18.0	-1.9	72.0*	30.0	51.0*
O=C(O)c1ccc(NC2=C/C(=N/S(=O)(=O)c3ccccc3)c3ccccc3C2=O)cc1	12.0	19.0	-2.4	-21.0	2.0	47.0*
O=C(O)CC/C(=C\c1ccccc1[N+](=O)[O-])c1nc2ccccc2s1	-1.0	0.0	2.9	0.0	-3.0	0.0
O=C(NNS(=O)(=O)c1cc(Cl)cc(Cl)c1)c1sccc1-n1cccc1	-1.0	0.0	1.4	1.0	-3.0	1.0
O=C(N/N=C/c1ccc(-c2ccccc2[N+](=O)[O-])o1)c1cncc(Br)c1	18.0	32.0	-8.6	24.0	48.0*	28.0
Cc1cccc(NC(=O)c2ccc(S(=O)(=O)N3CCOCC3)cc2)n1	-2.0	-2.0	-0.6	-4.0	-3.0	-4.0
O=C(OCc1nc2ccccc2[nH]1)C12CC3CC(CC(C3)C1)C2	12.0	0.0	-4.1	42.0*	0.0	6.0
COc1ccccc1NC(=O)CC1S/C(=N/N=C2\CCCc3ccccc32)NC1=O (stereo unspecified)	-3.0	-1.0	5.0	-4.0	-2.0	-3.0
O=C(O)CC/C(=C\c1cc([N+](=O)[O-])ccc1Cl)c1nc2ccccc2s1	28.0	33.0	-4.4	37.0	40.0*	24.0
COc1cc2[nH]c(=S)nc(NC3CCCC3)c2cc1OC	18.0	31.0	-3.9	27.0	44.0*	27.0
O=C(Oc1ccc(-c2cnc3ccccc3n2)cc1)c1cc([N+](=O)[O-])ccc1Cl	-7.0	1.0	-3.5	-9.0	-1.0	0.0
O=C1c2ccccc2-c2onc3ccc(N4CCCC4)c1c23	46.0*	63.0*	1.6	30.0	63.0*	42.0*
CCN1/C(=C/c2ccc3cc(C)ccc3[n+]2C)Sc2ccc3sccc3c21	54.0*	22.0	-3.3	4.0	34.0	46.0*
CC(C)Cc1cc(-c2ccco2)c(C#N)c(N)n1	90.0*	26.0	-12.6	93.0*	30.0	73.0*
CC(=NCCCn1ccnc1)C1=C(O)c2ccccc2C1=O	87.0*	11.0	-5.8	86.0*	18.0	63.0*
CCC(/C=N/NC(=O)C(N)=O)CC	-5.0	-6.0	-1.6	-1.0	-4.0	-4.0
COc1cc(OC)cc(C(=O)N[C@H](C(=O)NCc2ccco2)C(C)C)c1	0.0	0.0	2.5	-5.0	0.0	-3.0
CCOc1ncccc1C(=O)Nc1ccc(F)cc1	0.0	0.0	2.5	-1.0	2.0	-1.0
CC(NC(=O)Cc1ccccc1)c1cc2c(cc1Br)OCCCO2 (stereo unspecified)	-3.0	-5.0	-6.1	-4.0	-10.0	-1.0

Bioassay records: PubChem, several laboratories
